HP1b binding inh = HTS for Inhibitors of HP1-beta Chromodomain Interactions with Methylated Histone Tails | Chromobox protein homolog 1 (Homo sapiens), P83916 | AlphaScreen HP1-beta / biotin-H3K9me3 peptide binding | Potency, µM (top dose mostly 114 µM), usual class: inhibitors | 390,000 tested, 0.56% active; further: nearly all actives have a fitted effect of over 70% in size
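AlphaScreen: HP1-beta (50 nM) preformed 30 min with biotin-H3(1-18)K9me3 peptide (50 nM) in PBS pH 7.4, 0.01% Tween-20. Compound added for 30 min at RT, then streptavidin donor/nickel chelate acceptor beads (10 ug/mL) for 30 min.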
Sfp inh = qHTS Assay for Inhibitors of Bacillus subtilis Sfp phosphopantetheinyl transferase (PPTase) | 4'-phosphopantetheinyl transferase ffp (Bacillus subtilis), Q9F4F7 | Biochemical Sfp PPTase activity, qHTS | Potency, µM, usual class: inhibitors | 310,000 tested, 3.5% active;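 further: the enzyme is Sfp with the accession as filed and its product quenches rhodamine fluorescence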
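Buffer: 50 mM Hepes-Na pH 7.6, 10 mM MgCl2, 0.01% Nonidet P-40, 0.01% BSA. Enzyme 15 nM, pre-exposed to compound 15 min; substrates then added and fluorescence change tracked over 30 min.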
BAZ2B inh = qHTS Assay for Inhibitors of BAZ2B; 360,000 tested, 4.4% active; AlphaScreen BAZ2B-H3K14Ac peptide displacement; Potency, µM (highest dose often 114 µM), usual class: inhibitors; AID 504333, 2011; further: nearly all actives have a fitted effect of over 60% in size
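AlphaScreen luminescence quantifies BAZ2B engagement of H3K14Ac peptide; the protein and biotinylated peptide are both at 50 nM final, buffer PBS pH 7.4 with 0.01% Tween-20, all steps at room temperature.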
G9a inh = qHTS Assay for Inhibitors of Histone Lysine Methyltransferase G9a; G9a H3K9 monomethylation, AlphaScreen, 2 h; Potency, µM (top dose mostly 102 µM), hits mostly inhibitors; 350,000 tested, 8.8% active; AID 504332, 2011; further: nearly all actives have a fitted effect of over 75% in size
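Methyltransferase reactions run at room temperature for 2 h (20 nM enzyme, 500 nM biotin-H3K9 peptide, 20 uM SAM) after a 15 min compound preincubation; product detected by AlphaScreen beads and anti-H3K9me1 antibody.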
JMJD2A Tudor = qHTS Assay for Inhibitors of JMJD2A-Tudor Domain. Potency, µM (top dose mostly 114 µM), actives largely listed as inhibitors. AlphaScreen JMJD2A-Tudor / H3K4me3 peptide binding. Lysine-specific demethylase 4A (Homo sapiens), O75164. 390,000 tested, 4.4% active; further: nearly all actives have a fitted effect of over 50% in size
Target sequence (O75164 whole entry, looked up, the tested form may be a part): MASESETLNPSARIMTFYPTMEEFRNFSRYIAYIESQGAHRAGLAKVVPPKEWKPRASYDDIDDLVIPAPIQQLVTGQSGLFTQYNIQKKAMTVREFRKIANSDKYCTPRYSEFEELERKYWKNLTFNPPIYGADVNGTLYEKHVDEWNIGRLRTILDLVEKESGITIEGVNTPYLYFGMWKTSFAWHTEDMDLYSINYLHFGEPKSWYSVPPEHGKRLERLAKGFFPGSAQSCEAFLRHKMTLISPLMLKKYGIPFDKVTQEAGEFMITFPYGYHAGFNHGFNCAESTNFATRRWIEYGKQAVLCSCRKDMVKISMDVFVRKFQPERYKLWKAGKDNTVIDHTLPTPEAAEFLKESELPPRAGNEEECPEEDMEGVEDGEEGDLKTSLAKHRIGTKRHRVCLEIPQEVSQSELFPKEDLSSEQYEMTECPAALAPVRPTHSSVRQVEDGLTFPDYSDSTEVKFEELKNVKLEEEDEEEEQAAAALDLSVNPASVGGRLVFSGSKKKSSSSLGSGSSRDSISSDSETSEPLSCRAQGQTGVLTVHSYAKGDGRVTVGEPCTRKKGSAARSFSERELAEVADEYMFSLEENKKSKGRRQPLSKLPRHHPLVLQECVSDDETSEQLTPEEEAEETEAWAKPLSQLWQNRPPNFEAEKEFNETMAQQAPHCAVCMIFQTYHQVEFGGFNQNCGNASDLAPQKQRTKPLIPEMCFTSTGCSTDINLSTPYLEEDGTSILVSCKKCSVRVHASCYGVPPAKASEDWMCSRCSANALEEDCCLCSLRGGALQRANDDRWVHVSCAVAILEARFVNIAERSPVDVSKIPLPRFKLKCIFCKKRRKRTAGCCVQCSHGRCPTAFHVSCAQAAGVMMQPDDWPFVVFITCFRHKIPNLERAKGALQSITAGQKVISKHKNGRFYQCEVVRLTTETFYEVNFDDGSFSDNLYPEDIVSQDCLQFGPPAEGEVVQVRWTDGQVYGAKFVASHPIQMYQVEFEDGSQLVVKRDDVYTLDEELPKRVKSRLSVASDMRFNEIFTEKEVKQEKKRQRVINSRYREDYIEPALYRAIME
12-LOX inh = Primary qHTS assay for inhibitors of human arachidonate 12S-lipoxygenase (ALOX12): Round 2 | Polyunsaturated fatty acid lipoxygenase ALOX12 (Homo sapiens), P18054 | purified 12hLO, xylenol orange hydroperoxide absorbance | 580,000 tested, 1.1% active | Potency, µM (doses to about 108 µM), usual class: inhibitors
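Hydroperoxide product was detected by ferrous iron/xylenol orange as the 573 to 405 nm absorbance ratio. Arachidonic acid at 40 uM (final) was turned over for 30 min at room temperature by 150 nM human 12hLO, pH 7.0 Hepes buffer, after 15 min compound preincubation.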
A number is an active result; 0 = inactive; ? = inconclusive; - = not tested or not shown; [ ] = remark or other dose. An excerpt weighted towards active compounds, which were near 8.7% of everything screened. The call rests on the fitted dose curve; in most records, active means well fitted curve in the direction sought with a large enough effect; inconclusive means small, poorly fitted or top-dose-only effect, or another doubt; inactive means no such curve, though single readings can be large; an effect the other way counts as inactive or inconclusive.

SMILES	HP1b binding inh	Sfp inh	BAZ2B inh	G9a inh	JMJD2A Tudor	12-LOX inh
Cc1ccc(-c2nc3cc(C)c(C)cc3nc2-c2ccc(C)cc2)cc1	-	-	-	-	-	0
Cc1ccc(NC(=O)C2CCN(S(=O)(=O)c3ccc4[nH]c5c(c4c3)CCCCC5)CC2)cc1	0	-	0	0	0	0
O=C1NCCCCCCN(C(=O)C2CC2)[C@H]2CCCC[C@@H]12	-	-	-	-	-	0
O=C(Nc1ccc[n+](CC(=O)c2cccc3ccccc23)c1)c1ccccc1	0	56.2µM	0	39.8µM	0	?
COc1ccccc1NC(=O)CN1CCN(CC(=O)Nc2ccc(OCc3ccccc3)cc2)CC1	0	0	0	35.5µM	0	0
O=C(c1ccc2c(c1)OCCO2)N1CCN(Cc2c(F)cccc2Cl)CC1	0	-	0	0[12.7 µM]	0	0
CN(C)C(=O)c1cnc(Sc2ncc(C(F)(F)F)cc2Cl)n1C	0	0	0	56µM	0	0
CSCCC(NS(=O)(=O)c1ccc2c(c1)oc(=O)n2C)C(=O)Nc1ccc(F)cc1 (stereo unspecified)	-	-	-	-	-	0
CC(Oc1ccccc1Cl)C(=O)Nc1ccc(S(=O)(=O)Nc2nccs2)cc1 (stereo unspecified)	0	-	0	56µM	?	0
CC(C)COC(=O)Nc1nnc(Cc2ccccc2)s1	0	0	0	0	18µM	0
COc1ccc(CC(=O)N2N=C(c3ccncc3)CC2(O)C(F)(F)F)cc1 (stereo unspecified)	0	0	0	0	0	0
CCc1[nH]c(C(=O)N(CC)CCC(F)(F)F)c(C)c1C(=O)OC	-	-	-	-	-	0
Cc1ccc(CCCOC(=O)C[N+]2(C)CCOCC2)cc1	0	?	0	10µM	35µM	?
CC(=O)c1c(C)[nH]c(C(=O)OCC(=O)Nc2ccc(Cl)c(S(=O)(=O)N(C)C)c2)c1C	0	0	70.8µM	-	0	0
COc1ccc(C(=O)NCC(c2ccc3c(c2)OCO3)N2CCN(c3ccc(F)cc3)CC2)cc1 (stereo unspecified)	0	-	0	0	?	0
CNc1nnc(-c2ccc(N(C)C)cc2)s1	0	0	0	7.94µM	0	0
Cc1ccc(CNC(=O)[C@@H]2C[C@H]2[C@@H](NP(=O)(c2ccccc2)c2ccccc2)c2ccccc2)o1	-	50.1µM	-	-	-	-
CN1CC(=O)N(C2CNC2)Cc2c(NC3CCCC3)ncnc21	-	-	-	-	-	0
Nc1ccc(S(=O)(=O)O)cn1	0	0	0	?	0	0
CCC(C)(C)c1ccc(OCCCC[n+]2ccc(C)cc2)c(C(C)(C)CC)c1	0	40µM	0	?	0	?
C[C@@H]1O[C@@H](O[C@H]2[C@H](Oc3cc(O)c4c(c3)OC(c3ccc(O)cc3)CC4=O)O[C@H](CO)[C@@H](O)[C@@H]2O)[C@H](O)[C@H](O)[C@H]1O (stereo partly specified)	0	-	0	0	0	0
Cc1nc2ccccc2c(=O)n1NC(=O)c1ccc([N+](=O)[O-])cc1	0	0	-	0	8.9µM	0
CCN1CCN(CC(=O)N2N=C(c3ccc(OC)cc3)CC2c2ccc(OC)cc2)C(=O)C1=O (stereo unspecified)	0	0	0	0	79µM	0
N#C/C(=C\c1ccc(OCc2ccc(F)cc2)cc1)C(=O)Nc1cccc(C(=O)O)c1	0	0	79µM	0[12.7 µM]	0	0
CCn1c(-c2ccc(OC)c(O)c2)nc2c1c(=O)[nH]c(=O)n2Cc1ccccc1	-	-	-	-	-	0
SMILES	HP1b binding inh	Sfp inh	BAZ2B inh	G9a inh	JMJD2A Tudor	12-LOX inh
CNC(=O)[C@@H]1CN(C(=O)c2ccncn2)C[C@H]1c1n[nH]c(C)n1	-	-	-	-	-	0
COc1cc(/C=C2/C(=N)N3C(c4ccccc4)=CSC3=NC2=O)ccc1OCC(=O)O	0	0	50.1µM	-	?	0
O=c1oc2ccc(Cl)cc2nc1/C=C(\O)c1cccs1	0	?	50µM	3.2µM	?	0
CCN1CCC2(Cc3ccccc3CN(S(C)(=O)=O)C2)C1 (stereo unspecified)	-	-	-	-	-	0[12.5 µM]
CCc1cc(CNC(=O)CC2C(=O)NCCN2Cc2ccc(-c3ccccc3)cc2)on1 (stereo unspecified)	0	0	0	50µM	0	0
COc1ccc(C2=NN(c3ccc(C(=O)O)cc3)C(c3ccc(OC)c(OC)c3)C2)cc1 (stereo unspecified)	0	0	0	0	0	?
COc1cc(NC(=S)N2CCCC(CO)C2)c(OC)cc1Cl (stereo unspecified)	0	39.8µM	0	44.7µM	0	0
CCCCn1c(N)c(N(CCC(C)C)C(=O)c2cc(Cl)nc3ccccc23)c(=O)[nH]c1=O	0	-	0	0	0	0
Oc1cc2c(c(Cl)c1O)CCNC[C@H]2c1ccccc1	-	79µM	-	-	-	?
CCCC[C@H](CC)CN=C(N)NC(N)=NCCCCCCN=C(N)NC(N)=NC[C@@H](CC)CCCC	-	8.9µM	-	?	-	-
COc1ccccc1CN1CCNc2cc(-c3ccnc(C)c3)ncc2C1	-	-	-	-	-	0
CCCn1c(-n2nc(C)cc2C)nc2c1c(=O)n(CCN1CCOCC1)c(=O)n2C	-	-	-	-	-	0
Cc1ccc(-n2c(C)cc(-c3csc(N)n3)c2C)cc1	?	?	56µM	5µM	40µM	?
CC(C)CN1C(=O)COC[C@@H]1[C@H](O)c1ccc(NC(=O)c2ccco2)cc1	-	-	-	-	-	0
O=C(CNCc1ccccn1)Nc1cc(S(=O)(=O)N2CCCCC2)ccc1Cl	0	0	-	0	79µM	0
CC(=O)c1cc(Br)ccc1OCC(=O)N1CCN(C(=O)c2cccs2)CC1	-	-	-	-	-	0
COCCN1C(=O)CCC2(CNC(=O)COc3ccc(F)cc3)CCCC=C12 (stereo unspecified)	-	-	-	-	-	0

High-throughput results as filed in PubChem BioAssay.
